This passage reports growth inhibition results from PubChem BioAssay (NCI).

About 79,000 compounds went through this panel and 15% of them were active in at least one assay; those are over-represented in the sample as a whole. Active and inactive are the calls of the source. No stated cut-off is given here; in the data, active means growth inhibition above about 70%; inactive means the rest.

The first test in a line: NCI Yeast Anticancer Drug Screen. Data for the rad50 strain (AID 155).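 Further: 0% = growth of vehicle-only cultures of the same strain.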 The following applies: S. cerevisiae rad50 strain growth inhibition; at 50.0 µM; hits give high values. In outline: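 Compounds were tested on a yeast strain with an engineered DNA damage repair alteration; the reported value is growth inhibition normalised to vehicle treatment.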
Regarding `CC1CCC2C(C)C3C(CC4C5CC=C6CC(O)CCC6(C)C5CCC43C=O)N2C1` (centres undefined), the growth inhibition is 30.3% (inactive).

As to `CCCCCCCCCCCCCC(=O)OCCN(C)C`, the growth inhibition was 4.1% (inactive).

Take `C[N+]1(C)CCC(c2ccccc2)(c2ccccc2)C(O)C1` (centres undefined): the growth inhibition is -8.85% (inactive).

As to `CN(C)c1ccccc1C(=O)NNC(=S)Nc1ccccc1`, the growth inhibition is 20.9% (inactive).

In the case of `CCN(CC)CCNC(=O)c1ccccc1NC(=O)C(=O)Nc1ccccc1C(=O)NCCN(CC)CC`, the growth inhibition is -46.9% (inactive).

Regarding `C/C=C1/CN2CCc3c([nH]c4ccccc34)C2CC1C(Cc1c[n+]2c(c3[nH]c4ccccc4c13)CC1C(C(=O)OC)=COC(C)C1C2)C(=O)OC` (centres undefined), the growth inhibition was 13.4% (inactive).

Consider `CC(C)(c1ccc([N+](=O)[O-])cc1)c1ccc(N)c([N+](=O)[O-])c1`, for which the growth inhibition was 0.65% (inactive).

As for `C1=CC(c2ccccc2)C(c2ccccc2)C(c2ccccc2)=C1` (centres undefined), the growth inhibition was -16.6% (inactive).

On to `O=C1OC(c2ccc([N+](=O)[O-])cc2)=N/C1=C\c1cccc([N+](=O)[O-])c1`, for which the growth inhibition is 23.1% (inactive).

With `CC1CNC(=S)SSC(=S)N1` (centres undefined), the growth inhibition is 35.8% (inactive).

`CC(=O)c1cc2c(cc1C(C)C)C(C)(C)C(C)CC2(C)C` (centres undefined): the growth inhibition was -19.6% (inactive).

Turning to `CO[C@H]1CC2CC1C1C3=C(NC21)C1(O)C[C@H]2CN(CC3)C1C[C@@H]2C(C)CO` (some centres undefined), the growth inhibition is -3.6% (inactive).

Consider `Nc1nc(N)c(N=Nc2ccc(Cl)cc2)c(=O)[nH]1`, for which the growth inhibition was 19.9% (inactive).

Take `O=C(O)/C=C\c1cc2c(cc1[N+](=O)[O-])OCO2`: the growth inhibition is 0.4% (inactive).

With `CCCOc1ccc(C(N)=S)c2ccccc12`, the growth inhibition is -0.25% (inactive).

For `O=C(O)c1cccc2c1C(=O)c1c(O)cccc1C2=O`, the growth inhibition was 35.9% (inactive).

Regarding `O=C1C(O)=C(Br)C(=O)C(O)=C1Br`, the growth inhibition is 6.2% (inactive).

For `Oc1ccccc1/C=N\c1nccs1`, the growth inhibition was 10.7% (inactive).

For the molecule `COc1ccccc1C=Nc1ccc(O)cc1`, the growth inhibition was 8.45% (inactive).

Regarding `O=C(O)C1COCOC1c1ccccc1` (centres undefined), the growth inhibition is -1.6% (inactive).

Consider `CNS(=O)(=O)c1c(C)cccc1CC(=O)c1ccccc1`, for which the growth inhibition was -4.3% (inactive).

Consider `CCC1CNCCC1CC(=O)O` (centres undefined), for which the growth inhibition is 7.95% (inactive).

In the case of `O=C1/C(=C\c2ccccn2)c2ccccc2N1Cc1ccccc1`, the growth inhibition was 7.6% (inactive).

Turning to `Cn1c(SCc2ccc(F)cc2)nnc1C12CC3CC(CC(C3)C1)C2`, the growth inhibition was -32.2% (inactive).

For `S=C(Sc1nc2ccccc2s1)Sc1nc2ccccc2s1`, the growth inhibition is 72% (active).

In the case of `CN(C)C(=O)Nc1ccc2c(c1)OCO2`, the growth inhibition was 0.8% (inactive).

On to `O=C1CN(CN2CCOCC2)C(=O)CN1CN1CCOCC1`, for which the growth inhibition is 39.3% (inactive).

Turning to `NC(=O)c1cn(C2OC(CO)C(O)C2O)c2nc(N)nc(N)c2c1=O` (centres undefined), the growth inhibition was 19% (inactive).

For `CCOc1ccc(C(C)c2cc3c(cc2OC)OCO3)cc1` (centres undefined), the growth inhibition is 20.7% (inactive).

`N/C=N/O`: the growth inhibition is 19.9% (inactive).

In the case of `Cc1ccc(NC(=S)Nc2cccc(C(F)(F)F)c2)cc1C`, the growth inhibition is -11.9% (inactive).

Consider `COc1cc(-c2[nH]ncc2CCCC(=O)Nc2ccccc2[N+](=O)[O-])ccc1O`, for which the growth inhibition was 20.9% (inactive).

For `COc1ccc(-n2cnc3[nH]ncc3c2=O)cc1`, the growth inhibition is 1.7% (inactive).

For `Cc1cccc2c1CCC21OC(=O)c2c1ccc1ccccc21` (centres undefined), the growth inhibition was 10.9% (inactive).

For the molecule `CC(=Nc1cccc2ccccc12)c1c(O)cc(C)oc1=O`, the growth inhibition was 20.4% (inactive).

On to `CC(=O)N1CN2C(=O)CCC2c2ccccc21` (centres undefined), for which the growth inhibition was -7.85% (inactive).

Turning to `O=C(O)c1ccc(C(=O)c2ccc(Cl)cc2)cc1`, the growth inhibition was 31.9% (inactive).

Consider `C=CCNC(=S)N1c2ccccc2NC(=O)CC1C` (centres undefined), for which the growth inhibition was -45.8% (inactive).

On to `CC(=O)Oc1ccc2c(=O)c(C(C)=O)coc2c1`, for which the growth inhibition is 7.45% (inactive).

Turning to `CCOc1ccc(C2=C/C(=C/c3cccs3)C(=O)O2)cc1`, the growth inhibition was 4.2% (inactive).

The nature of the next test: NCI Yeast Anticancer Drug Screen. Data for the sgs1 mgt1 strain (AID 161).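 Further: 0% = growth of cultures given vehicle only.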 The following applies: S. cerevisiae sgs1 mgt1 strain, at 50.0 µM, hits give high values. In outline: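 This yeast growth screen uses a strain with defined DNA-repair lesions; compound-treated growth is compared with vehicle-treated growth.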
On to `CC1CCC2C(C)C3C(CC4C5CC=C6CC(O)CCC6(C)C5CCC43C=O)N2C1` (centres undefined), for which the growth inhibition is 24.9% (inactive).

On to `CCCCCCCCCCCCCC(=O)OCCN(C)C`, for which the growth inhibition is 7.7% (inactive).

As for `C[N+]1(C)CCC(c2ccccc2)(c2ccccc2)C(O)C1` (centres undefined), the growth inhibition was 0% (inactive).

`CN(C)c1ccccc1C(=O)NNC(=S)Nc1ccccc1`: the growth inhibition is 42.7% (inactive).

Take `CCN(CC)CCNC(=O)c1ccccc1NC(=O)C(=O)Nc1ccccc1C(=O)NCCN(CC)CC`: the growth inhibition is -55.2% (inactive).

In the case of `C/C=C1/CN2CCc3c([nH]c4ccccc34)C2CC1C(Cc1c[n+]2c(c3[nH]c4ccccc4c13)CC1C(C(=O)OC)=COC(C)C1C2)C(=O)OC` (centres undefined), the growth inhibition was -21.4% (inactive).

For `CC(C)(c1ccc([N+](=O)[O-])cc1)c1ccc(N)c([N+](=O)[O-])c1`, the growth inhibition was -10.6% (inactive).

Consider `C1=CC(c2ccccc2)C(c2ccccc2)C(c2ccccc2)=C1` (centres undefined), for which the growth inhibition is 8.8% (inactive).

For the molecule `O=C1OC(c2ccc([N+](=O)[O-])cc2)=N/C1=C\c1cccc([N+](=O)[O-])c1`, the growth inhibition was 36.2% (inactive).

For the molecule `CC1CNC(=S)SSC(=S)N1` (centres undefined), the growth inhibition is 20.9% (inactive).

For the molecule `CC(=O)c1cc2c(cc1C(C)C)C(C)(C)C(C)CC2(C)C` (centres undefined), the growth inhibition is 13.8% (inactive).

Turning to `CO[C@H]1CC2CC1C1C3=C(NC21)C1(O)C[C@H]2CN(CC3)C1C[C@@H]2C(C)CO` (some centres undefined), the growth inhibition is 2.75% (inactive).

Consider `Nc1nc(N)c(N=Nc2ccc(Cl)cc2)c(=O)[nH]1`, for which the growth inhibition is -26.1% (inactive).

On to `O=C(O)/C=C\c1cc2c(cc1[N+](=O)[O-])OCO2`, for which the growth inhibition is -4.2% (inactive).

For `CCCOc1ccc(C(N)=S)c2ccccc12`, the growth inhibition is 8.45% (inactive).

As for `O=C(O)c1cccc2c1C(=O)c1c(O)cccc1C2=O`, the growth inhibition is 42.4% (inactive).

`O=C1C(O)=C(Br)C(=O)C(O)=C1Br`: the growth inhibition was 10.1% (inactive).

Regarding `Oc1ccccc1/C=N\c1nccs1`, the growth inhibition is 18.6% (inactive).

For the molecule `COc1ccccc1C=Nc1ccc(O)cc1`, the growth inhibition was 3.9% (inactive).

Consider `O=C(O)C1COCOC1c1ccccc1` (centres undefined), for which the growth inhibition is 3% (inactive).

Take `CNS(=O)(=O)c1c(C)cccc1CC(=O)c1ccccc1`: the growth inhibition is 12.2% (inactive).

Consider `CCC1CNCCC1CC(=O)O` (centres undefined), for which the growth inhibition was -2.05% (inactive).

Regarding `O=C1/C(=C\c2ccccn2)c2ccccc2N1Cc1ccccc1`, the growth inhibition is 8.75% (inactive).

`Cn1c(SCc2ccc(F)cc2)nnc1C12CC3CC(CC(C3)C1)C2`: the growth inhibition was -22.6% (inactive).

In the case of `S=C(Sc1nc2ccccc2s1)Sc1nc2ccccc2s1`, the growth inhibition was 95% (active).

Turning to `CN(C)C(=O)Nc1ccc2c(c1)OCO2`, the growth inhibition was -1.4% (inactive).

For `O=C1CN(CN2CCOCC2)C(=O)CN1CN1CCOCC1`, the growth inhibition was 44% (inactive).

Regarding `NC(=O)c1cn(C2OC(CO)C(O)C2O)c2nc(N)nc(N)c2c1=O` (centres undefined), the growth inhibition was 14.3% (inactive).

Regarding `CCOc1ccc(C(C)c2cc3c(cc2OC)OCO3)cc1` (centres undefined), the growth inhibition is 20.8% (inactive).

For the molecule `N/C=N/O`, the growth inhibition is 16.6% (inactive).

Regarding `Cc1ccc(NC(=S)Nc2cccc(C(F)(F)F)c2)cc1C`, the growth inhibition was -5.75% (inactive).

As to `COc1cc(-c2[nH]ncc2CCCC(=O)Nc2ccccc2[N+](=O)[O-])ccc1O`, the growth inhibition is -14.5% (inactive).

Take `COc1ccc(-n2cnc3[nH]ncc3c2=O)cc1`: the growth inhibition is 0.05% (inactive).

On to `Cc1cccc2c1CCC21OC(=O)c2c1ccc1ccccc21` (centres undefined), for which the growth inhibition was 6.3% (inactive).

As to `CC(=Nc1cccc2ccccc12)c1c(O)cc(C)oc1=O`, the growth inhibition is 15.2% (inactive).

In the case of `CC(=O)N1CN2C(=O)CCC2c2ccccc21` (centres undefined), the growth inhibition was -14.2% (inactive).

On to `O=C(O)c1ccc(C(=O)c2ccc(Cl)cc2)cc1`, for which the growth inhibition is 42.4% (inactive).

As for `C=CCNC(=S)N1c2ccccc2NC(=O)CC1C` (centres undefined), the growth inhibition was -20.4% (inactive).

Take `CC(=O)Oc1ccc2c(=O)c(C(C)=O)coc2c1`: the growth inhibition is -3.15% (inactive).
